In PubChem BioAssay AID2284188 (EPA ToxCast) one finds AC50 data, which are given here for 1 compound.

Structures are written as SMILES. Activity calls are given as the source filed them. The calls were made as follows: active = hit-call score of the fitted dose curve at least 0.9, where 1 is the maximum; inactive = score below 0.9.

Chain of Voltage-dependent L-type calcium channel subunit alpha-1C (Rattus norvegicus) (P22002 whole entry, looked up): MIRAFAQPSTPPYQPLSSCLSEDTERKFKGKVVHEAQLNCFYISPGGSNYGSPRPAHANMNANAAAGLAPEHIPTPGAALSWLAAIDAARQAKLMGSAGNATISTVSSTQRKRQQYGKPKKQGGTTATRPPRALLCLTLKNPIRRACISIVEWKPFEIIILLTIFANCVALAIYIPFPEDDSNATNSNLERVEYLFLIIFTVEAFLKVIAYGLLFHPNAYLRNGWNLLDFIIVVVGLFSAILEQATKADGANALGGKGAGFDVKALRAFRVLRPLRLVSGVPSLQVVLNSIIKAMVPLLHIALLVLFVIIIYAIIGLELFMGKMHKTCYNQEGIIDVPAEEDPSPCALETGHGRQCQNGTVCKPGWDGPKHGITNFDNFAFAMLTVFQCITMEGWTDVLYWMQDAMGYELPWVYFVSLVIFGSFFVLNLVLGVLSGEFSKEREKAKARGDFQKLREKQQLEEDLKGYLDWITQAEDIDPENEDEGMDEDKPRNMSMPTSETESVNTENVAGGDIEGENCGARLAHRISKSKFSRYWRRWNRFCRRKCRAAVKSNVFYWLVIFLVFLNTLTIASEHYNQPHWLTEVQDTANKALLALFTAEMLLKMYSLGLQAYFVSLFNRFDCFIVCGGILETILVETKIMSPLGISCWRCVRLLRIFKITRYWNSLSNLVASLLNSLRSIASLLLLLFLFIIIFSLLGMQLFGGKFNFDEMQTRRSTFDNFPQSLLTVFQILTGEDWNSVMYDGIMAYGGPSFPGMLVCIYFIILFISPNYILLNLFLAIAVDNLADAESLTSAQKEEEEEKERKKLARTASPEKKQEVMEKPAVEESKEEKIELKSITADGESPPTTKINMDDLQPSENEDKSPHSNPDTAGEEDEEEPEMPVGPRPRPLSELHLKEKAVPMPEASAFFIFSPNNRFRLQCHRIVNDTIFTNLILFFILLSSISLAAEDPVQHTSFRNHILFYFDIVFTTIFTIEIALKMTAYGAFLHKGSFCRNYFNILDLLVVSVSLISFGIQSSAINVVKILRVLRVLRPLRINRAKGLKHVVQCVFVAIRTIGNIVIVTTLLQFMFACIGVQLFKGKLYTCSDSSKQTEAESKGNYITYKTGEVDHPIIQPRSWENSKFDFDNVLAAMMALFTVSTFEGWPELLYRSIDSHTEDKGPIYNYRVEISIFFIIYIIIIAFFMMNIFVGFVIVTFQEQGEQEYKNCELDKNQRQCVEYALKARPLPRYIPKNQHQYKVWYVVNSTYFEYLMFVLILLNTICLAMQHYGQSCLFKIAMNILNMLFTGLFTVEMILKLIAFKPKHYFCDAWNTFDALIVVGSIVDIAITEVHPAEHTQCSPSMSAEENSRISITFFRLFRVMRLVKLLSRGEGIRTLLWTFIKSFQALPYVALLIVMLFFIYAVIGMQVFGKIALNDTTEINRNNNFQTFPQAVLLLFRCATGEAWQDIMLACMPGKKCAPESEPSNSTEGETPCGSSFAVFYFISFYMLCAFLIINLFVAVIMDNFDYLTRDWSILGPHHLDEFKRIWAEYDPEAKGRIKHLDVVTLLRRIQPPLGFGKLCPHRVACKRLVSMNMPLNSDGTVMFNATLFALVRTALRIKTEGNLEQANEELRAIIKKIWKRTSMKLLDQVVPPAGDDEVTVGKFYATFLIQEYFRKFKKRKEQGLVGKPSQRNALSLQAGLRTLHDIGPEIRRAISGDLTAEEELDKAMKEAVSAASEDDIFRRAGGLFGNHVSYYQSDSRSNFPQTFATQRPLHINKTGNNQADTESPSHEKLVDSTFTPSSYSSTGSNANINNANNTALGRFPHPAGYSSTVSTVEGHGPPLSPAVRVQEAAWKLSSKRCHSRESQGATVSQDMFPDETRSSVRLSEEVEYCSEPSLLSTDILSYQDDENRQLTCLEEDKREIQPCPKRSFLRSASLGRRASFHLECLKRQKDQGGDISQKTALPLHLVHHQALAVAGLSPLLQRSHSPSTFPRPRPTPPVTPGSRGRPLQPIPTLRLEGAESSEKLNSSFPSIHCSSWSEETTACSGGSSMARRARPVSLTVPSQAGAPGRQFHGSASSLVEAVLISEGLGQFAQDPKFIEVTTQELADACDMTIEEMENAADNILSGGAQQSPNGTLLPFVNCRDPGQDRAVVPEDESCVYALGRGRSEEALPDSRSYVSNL

The assay addresses Voltage-dependent L-type calcium channel subunit alpha-1C (Rattus norvegicus) (UniProt P22002). Kind of assay: ERF_FR_IC_rCACNA1C_Diltiazem: Eurofins (ERF) Calcium Ion Channel Binding (Diltiazem Site) LeadHunter Assay for rat Cav1.2 (L-type). Here is the method:
ERF_FR_IC_rCACNA1C_Diltiazem is a biochemical, single-readout assay that uses extracted gene-proteins in a cell-free assay. Measurements were taken 2 hour after chemical dosing in a 96-well plate. See Cav1.2 (L-type) Rat Calcium Ion Channel Binding (Diltiazem Site) Assay, Cerep.ERF_FR_IC_rCACNA1C_Diltiazem is an assay component calculated from the ERF_FR_IC_rCACNA1C_Diltiazem assay. It is designed to measure radioligand binding using a type of binding reporter as detected by scintillation counting with radiometry technology.Data from the assay component ERF_FR_IC_rCACNA1C_Diltiazem was analyzed at the assay endpoint, ERF_FR_IC_rCACNA1C_Diltiazem, in the positive analysis fitting direction relative to DMSO as the negative control and baseline of activity. Using a type of binding reporter, loss-of-signal activity can be used to understand changes in binding as they relate to gene CACNA1C. To generalize the intended target to other relatable targets, this assay endpoint is annotated to the ion channel intended target family, where the subfamily is voltage gated (Calcium).
Rat cells are incubated for 120 minutes at room temprature with [3H]diltiazem (15 nM) as substrate and Papaverine as control inhibitor. Test Sample Requirements: Minimum for 1) Screen: 60 ul of 10 mM stock -OR- 1 mg (pre-weighed) for 10 uM final testing. […]
What is called AC50 is the concentration at which the activity in the assay is half-maximal. In the case of `O=C(/C=C/c1ccc(O)cc1)CC(=O)/C=C/c1ccc(O)cc1`, the half-maximal activity concentration (AC50) was 3.46 µM (active).
